In PubChem BioAssay (NCATS):
Values joined by “and” are separate entries in the source; they are usually repeats but may differ in a detail not shown here. Equal values may be shown once. Inconclusive results are not listed. The source holds several records for some structures; these can differ, active in one and inactive in another. Active and inactive are the calls of the source. Unless noted, the call rests on the fitted dose curve; in most records, active means well fitted curve in the direction sought with a large enough effect; inconclusive means small, poorly fitted or top-dose-only effect, or another doubt; inactive means no such curve, though single readings can be large; an effect the other way counts as inactive or inconclusive.

Legend:
[1] = biological target: Alpha-galactosidase (Coffea arabica) (UniProt Q42656); assay: Counterscreen for Glucocerebrosidase Inhibitors: qHTS Assay for Coffee Bean alpha-Galactosidase at pH 5.9 (AID 998)
Procedure, shortened: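 Enzyme 2 nM + cpd (0.7 nM–77 uM titration) + 4-MU-alpha-Gal 80 uM, pH 5.9 citrate/Tween-20, RT 20 min, NaOH/glycine stop pH 10, fluor 365/440. Normalized to no-enzyme and full-activity controls; Hill-fit AC50.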

[2] = Cell Viability - LYMP2-025 (AID 976); further: potency means the concentration at half of the fitted maximal effect
Procedure, shortened: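 Luminescent ATP readout after 24 hr treatment of a human lymphoblastoid line (LYMP2-025, 2500 cells/well, 37 C). Reagent developed 30 min at room temperature; AC50 fitted with the Hill equation.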

[3] = Cell Viability - LYMP2-002 (AID 977);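 further: compound exposure lasted 24 h at 37 °C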; further: potency means the concentration at half of the fitted maximal effect
Procedure, shortened: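 Human lymphoblastoid cells, 2500/well, complete medium; 5 h 37 C settle; compound 24 h 37 C; CellTiter-Glo, 30 min RT; luminescence. Decrease in ATP = cytotoxicity; AC50 via Hill equation.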

[4] = Cell Viability - LYMP2-006 (AID 978); further: nearly all actives have a fitted effect of over 60% in size; further: potency means the concentration at half of the fitted maximal effect
Procedure, shortened: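 Concentration-dependent loss of intracellular ATP in a human lymphoblastoid line after 24 hr treatment at 37 C was measured by CellTiter-Glo luminescence, with AC50 values obtained from standard Hill-equation modelling.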

[5] = Cell Viability - LYMP2-007 (AID 979);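 further: cells exposed to compound for 24 h before reading; nearly all actives have a fitted effect of over 60% in size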; further: potency means the concentration at half of the fitted maximal effect
Procedure, shortened: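 Measured via luciferase-based ATP quantitation: lymphoblastoid cells, 24 hr compound exposure at 37 C, AC50 from Hill fits.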

[6] = Cell Viability - LYMP2-008 (AID 980); further: nearly all actives have a fitted effect of over 60% in size; further: potency means the concentration at half of the fitted maximal effect
Procedure, shortened: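 Measured: ATP-dependent luminescence, proportional to viable cell number, in human lymphoblastoid cells treated 24 hr with compound in complete culture medium. Values are AC50s from Hill-equation modelling of qHTS titrations.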

[7] = Cell Viability - LYMP2-010 (AID 981); further: nearly all actives have a fitted effect of over 55% in size; further: potency means the concentration at half of the fitted maximal effect
Procedure, shortened: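 This 24 hr viability screen uses LYMP2-010 lymphoblastoid cells, quantifies ATP via luciferase luminescence, and derives AC50 from Hill fits of qHTS concentration-response data.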

[8] = Cell Viability - LYMP2-012 (AID 982);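 further: cellular ATP by luciferase luminescence where a drop means cytotoxicity; cells exposed to compound for one day before reading; nearly all actives have a fitted effect of over 55% in size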; further: potency means the concentration at half of the fitted maximal effect
[9] = Cell Viability - LYMP2-014 (AID 983); further: nearly all actives have a fitted effect of over 50% in size; further: potency means the concentration at half of the fitted maximal effect
Procedure, shortened: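 Quantitative HTS in lymphoblastoid cells: 24 hr compound exposure, then CellTiter-Glo ATP luminescence. Positive control was tetraoctylammonium bromide, 6.4pM to 92 uM.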

[10] = Cell Viability - LYMP2-016 (AID 984); further: nearly all actives have a fitted effect of over 55% in size; further: potency means the concentration at half of the fitted maximal effect
Procedure, shortened: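 Acute toxicity in a Coriell human lymphoblastoid line is scored as loss of intracellular ATP over 24 h of treatment in complete medium. CellTiter-Glo signal is fitted across concentrations with the Hill equation to give AC50.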

[11] = Cell Viability - LYMP2-018 (AID 985); further: nearly all actives have a fitted effect of over 50% in size; further: potency means the concentration at half of the fitted maximal effect
Procedure, shortened: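 In this qHTS viability assay, cells are treated for 24 hr and cellular ATP is quantified by luciferase-based luminescence, with tetraoctylammonium bromide as positive control.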

[12] = Cell Viability - LYMP2-020 (AID 986); further: nearly all actives have a fitted effect of over 55% in size; further: potency means the concentration at half of the fitted maximal effect
Procedure, shortened: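 Cells at 2500 per well receive a 24 hr compound exposure at 37 C. Viability is measured as ATP-dependent luciferase luminescence, with AC50 modeled from qHTS concentration-response curves.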

[13] = Cell Viability - LYMP2-022 (AID 987); further: nearly all actives have a fitted effect of over 55% in size; further: potency means the concentration at half of the fitted maximal effect
Procedure, shortened: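 In this qHTS cytotoxicity screen, compound titrations were incubated 24 hr at 37 C with human lymphoblastoid cells in complete medium. Luciferase-based ATP luminescence provided the viability signal.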

[14] = Cell Viability - LYMP2-024 (AID 988); further: nearly all actives have a fitted effect of over 60% in size; further: potency means the concentration at half of the fitted maximal effect
Procedure, shortened: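 Cells at 2500 per well received compound for 24 hr after a 5 hr settling period. Viability was scored by CellTiter-Glo luminescence, with AC50 from Hill fits.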

[15] = Cell Viability - LYMP2-026 (AID 989); further: nearly all actives have a fitted effect of over 50% in size; further: potency means the concentration at half of the fitted maximal effect
Procedure, shortened: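 Acute toxicity screen in complete culture medium, with 24 hr compound exposure at 37 C. Viability read as cellular ATP via luciferase reaction, with tetraoctylammonium bromide (6.4pM to 92 uM) as positive control.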

[16] = Cell Viability - LYMP1-002 - Assay at 24 hr (AID 993); further: potency means the concentration at half of the fitted maximal effect
Procedure, shortened: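 Viability was judged from intracellular ATP using a luciferase read-out, following a 24-hour compound incubation at 37 C of lymphoblastoid cells seeded at 2500 per well. Concentration-response data were fitted to the Hill equation for AC50.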

[17] = Cell Viability - LYMP1-002 - Assay at 40 hr (AID 994); further: nearly all actives have a fitted effect of over 60% in size; further: potency means the concentration at half of the fitted maximal effect
Procedure, shortened: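 Concentration-dependent ATP loss after 40 hr treatment at 37 C defined toxicity; AC50 values were obtained by fitting the standard Hill equation.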

[18] = biological target: Alpha-galactosidase A (Homo sapiens) (UniProt P06280); assay: Counterscreen for Glucocerebrosidase Inhibitors: qHTS Assay for Human alpha-Galactosidase at pH 4.5 (AID 992)
Procedure, shortened: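 Fluorogenic 4-MU alpha-D-galactoside (80 uM) hydrolysis, 2 nM enzyme, pH 4.5 citrate buffer + 0.005% Tween-20; 20 min RT; NaOH/glycine pH 10 stop; Ex365/Em440. Compounds titrated 0.7 nM–77 uM; Hill-equation AC50.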

[19] = biological target: alpha-glucosidase (Oryza sativa, rice) (UniProt Q653V4); assay: Counterscreen for Glucocerebrosidase Inhibitors: qHTS Assay for Rice alpha-Glucosidase at pH 5.0 (AID 997)
Procedure, shortened: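 Endpoint fluorogenic assay at pH 5.0: compounds (0.7 nM to 77 uM) titrated against 4 nM rice enzyme and 400 uM 4-MU-alpha-glucoside for 20 min at room temperature; NaOH/glycine stop, read ex 365/em 440 nm, Hill-fitted AC50.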

[20] = Validation of Assay for Modulators of Lamin A Splicing (AID 1459; active means well fitted curve in the direction sought with a large enough effect in the signal ratio; the % refers to the signal ratio;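 further: cells exposed to compound for two days before reading; ratio rise marks activators and ratio drop marks inhibitors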)
Procedure, shortened: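 Splicing correction is reported by an EGFP-containing lamin A minigene in stably transfected S3 HeLa cells, while DsRed2 controls for viability and nonspecific signal. Cells are exposed to compounds for 48 hrs before the GFP over RFP ratio is taken.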

Measured: Potency

Chain of Alpha-galactosidase A (Homo sapiens) (P06280 whole entry, looked up): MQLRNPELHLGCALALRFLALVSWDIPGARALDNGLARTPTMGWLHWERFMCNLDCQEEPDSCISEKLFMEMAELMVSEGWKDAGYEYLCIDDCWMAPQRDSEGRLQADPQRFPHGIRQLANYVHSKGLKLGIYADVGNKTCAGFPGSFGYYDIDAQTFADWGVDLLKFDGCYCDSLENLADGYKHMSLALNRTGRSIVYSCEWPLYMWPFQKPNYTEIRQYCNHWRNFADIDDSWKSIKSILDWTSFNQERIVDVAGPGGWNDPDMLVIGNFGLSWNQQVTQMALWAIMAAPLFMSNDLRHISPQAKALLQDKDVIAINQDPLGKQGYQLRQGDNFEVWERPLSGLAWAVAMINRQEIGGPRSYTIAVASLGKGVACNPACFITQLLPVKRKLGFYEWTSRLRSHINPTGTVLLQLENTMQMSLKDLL
Chain of Alpha-galactosidase (Coffea arabica) (Q42656 whole entry, looked up): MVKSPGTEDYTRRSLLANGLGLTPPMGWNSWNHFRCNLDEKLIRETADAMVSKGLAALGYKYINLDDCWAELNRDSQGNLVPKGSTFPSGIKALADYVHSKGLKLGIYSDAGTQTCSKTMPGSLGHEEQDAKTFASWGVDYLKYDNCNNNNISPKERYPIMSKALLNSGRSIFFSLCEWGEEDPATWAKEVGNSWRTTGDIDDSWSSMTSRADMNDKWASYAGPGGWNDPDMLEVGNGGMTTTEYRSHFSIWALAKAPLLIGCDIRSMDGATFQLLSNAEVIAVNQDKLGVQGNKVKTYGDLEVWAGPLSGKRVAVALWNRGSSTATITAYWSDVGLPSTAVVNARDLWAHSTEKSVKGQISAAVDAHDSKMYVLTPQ

CN1[C@@H]2CC[C@H]1CC(OC(=O)c1c[nH]c3ccccc13)C2 (stereo not given in full)
inactive: [1]

O=C(CCl)c1ccc(Cl)cc1Cl
active: [2] 7.94 µM | [3] 7.94 µM | [4] 7.94 µM | [5] 5.01 µM | [6] 7.94 µM | [7] 2.51 µM | [8] 3.16 µM | [9] 5.01 µM | [10] 5.01 µM | [11] 3.16 µM | [12] 5.01 µM | [13] 2 µM | [14] 2.51 µM | [15] 6.31 µM | [16] 15.8 µM | [17] 25.1 µM

c1ccc2nc(N3CCNCC3)ccc2c1
inactive: [18] | [19]

O=C(O)c1nn(Cc2ccc(Cl)cc2Cl)c2ccccc12
inactive: [18] | [19] | [1] | [20]

COCC(=O)O[C@]1(CCN(C)CCCc2nc3ccccc3[nH]2)CCc2cc(F)ccc2[C@@H]1C(C)C
inactive: [1]

OC(CN1CCC(Cc2ccc(F)cc2)CC1)c1ccc(Cl)cc1 (stereo not given)
inactive: [1]

CN(C)C(=S)SSC(=S)N(C)C
active: [2] 0.251 µM | [3] 0.316 µM | [4] 0.251 µM | [5] 0.316 µM | [6] 0.251 µM | [7] 0.251 µM | [8] 0.199 µM | [9] 0.199 µM | [10] 0.316 µM | [11] 0.199 µM | [12] 0.398 µM | [13] 0.158 µM | [14] 0.251 µM | [16] 0.316 µM | [17] 3.98 µM

Cc1cc(C(C)(C)C)c(O)c(C)c1CC1=NCCN1
inactive: [1]

NC(=O)CN1CCCC1=O
inactive: [18] | [19] | [1]

CCCCNc1cc(C(=O)O)cc(S(N)(=O)=O)c1Oc1ccccc1
inactive: [1]

COc1ccc2c(c1)c(CC(=O)O)c(C)n2C(=O)c1ccc(Cl)cc1
inactive: [1]

Cn1c(=O)c2c(ncn2C)n(C)c1=O
inactive: [1]

CCCCCCCCCCCC[N+](C)(C)CCOc1ccccc1
active: [2] 50.1 µM | [3] 50.1 µM | [4] 20 µM | [5] 25.1 µM | [6] 25.1 µM | [7] 39.8 µM | [8] 39.8 µM | [9] 39.8 µM | [10] 31.6 µM | [11] 39.8 µM | [12] 39.8 µM | [13] 39.8 µM | [14] 39.8 µM | [15] 39.8 µM | [16] 7.94 µM | [17] 31.6 µM

CN(C)C(=O)Oc1cccc([N+](C)(C)C)c1
inactive: [1]

O=C(O)c1cccnc1Nc1cccc(C(F)(F)F)c1
inactive: [1]

C=Cc1c(C)c2cc3[nH]c(cc4nc(cc5nc(cc1[nH]2)C(C)=C5CCC(=O)O)C(CCC(=O)O)=C4C)c(C)c3C=C
inactive: [1]

CCCCCCCCC(=O)NCc1ccc(O)c(OC)c1
inactive: [18] | [19] | [20]

C[C@@H]1C[C@@H]([C@H](O)CC2CC(=O)NC(=O)C2)C(=O)[C@@H](C)C1
1.26 µM (active) and inactive: [17]
active: [4] 2.51 µM | [7] 1 µM | [8] 631 nM and 794 nM | [11] 1 µM | [12] 0.794 µM | [13] 794 nM and 1 µM | [14] 0.794 µM | [15] 1 µM
inactive: [16]

C[C@H](N)[C@H](O)c1ccc(O)c(O)c1
inactive: [18] | [19] | [1]

Oc1ccc(Cl)cc1Sc1cc(Cl)ccc1O
active: [5] 39.8 µM | [7] 39.8 µM | [8] 31.6 µM | [11] 39.8 µM | [12] 39.8 µM | [17] 50.1 µM

COc1cc2c(cc1OC)-c1cc(=Nc3c(C)cc(C)cc3C)n(C)c(=O)n1CC2
inactive: [1]

CCCCNc1ccc(C(=O)OCCN(C)C)cc1
inactive: [1]

Oc1ccc(Cl)cc1Cc1cc(Cl)ccc1O
active: [12] 39.8 µM

C[N+](C)(C)CCCCCCCCCC[N+](C)(C)C
inactive: [1]

CC1=C(C)C(=O)C(CCCCC#CCCCC#CCO)=C(C)C1=O
inactive: [1]

COP(=O)(OC)OC=C(Cl)Cl
inactive: [2] | [3] | [4] | [5] | [6] | [7] | [8] | [9] | [10] | [11] | [12] | [13] | [14] | [15] | [16]
12.6 µM (active) and inactive: [17]

COC(=O)C1=C(C)NC(C)=C(C(=O)OC)C1c1ccccc1[N+](=O)[O-]
active: [5] 39.8 µM | [7] 39.8 µM | [13] 50.1 µM | [14] 39.8 µM | [16] 50.1 µM | [17] 39.8 µM
